# Experimental data reported in PubChem BioAssay AID1159580 (chemical genetic matrix, 2015).
# About 2,000 (36%) of roughly 5,500 compounds were called active. About 18% were inconclusive and are not listed. The list shows a part of the results. Unmarked numbers belong to inactive results. Rule as the data show it: active = normalized growth mostly below about 0.91 (no sharp cut-off); inconclusive = no clear call, values can overlap the other calls; inactive = mostly above about 0.92.
# Experiment: chemical genetic growth profiling, strain panel (AID 1159580);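 also: tested at 20 µM; growth read once vehicle control cultures reached saturation at 30 °C; 1 = growth at the plate median or of vehicle wells; lower values mean less growth of the strain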
# Details: S. cerevisiae deletion strains, growth OD
compound,measurement,setting,value
O=C(NCCc1ccncc1)c1ccc(Cl)c(Cl)c1,normalized growth,"locus YAR019C, strain CDC15, stronger effect = lower value",0.985
same,normalized growth,"locus YBL105C, strain PKC1, stronger effect = lower value",0.987
same,normalized growth,"locus YBR135W, strain CKS1, stronger effect = lower value",0.988
same,normalized growth,"locus YBR136W, strain MEC1, stronger effect = lower value",0.987
same,normalized growth,"locus YBR160W, strain CDC28, stronger effect = lower value",0.991
same,normalized growth,"locus YDL017W, strain CDC7, stronger effect = lower value",0.991
same,normalized growth,"locus YDL028C, strain MPS1, stronger effect = lower value",0.985
same,normalized growth,"locus YDL101C, strain DUN1, stronger effect = lower value",0.98
same,normalized growth,"locus YDL108W, strain KIN28, stronger effect = lower value",0.981
same,normalized growth,"locus YDL132W, strain cdc53, stronger effect = lower value",0.998
same,normalized growth,"locus YDL214C, strain PRR2, stronger effect = lower value",0.945
same,normalized growth,"locus YDR052C, strain DBF4, stronger effect = lower value",0.988
same,normalized growth,"locus YDR054C, strain cdc34, stronger effect = lower value",0.984
same,normalized growth,"locus YDR226W, strain ADK1, stronger effect = lower value",0.985
same,normalized growth,"locus YDR477W, strain SNF1, stronger effect = lower value",1.01
same,normalized growth,"locus YER123W, strain YCK3, stronger effect = lower value",0.877
same,normalized growth,"locus YER133W, strain GLC7, stronger effect = lower value",0.969
same,normalized growth,"locus YFL009W, strain cdc4, stronger effect = lower value",0.982
same,normalized growth,"locus YFL029C, strain CAK1, stronger effect = lower value",0.98
same,normalized growth,"locus YFR003C, strain YPI1, stronger effect = lower value",0.984
same,normalized growth,"locus YFR019W, strain FAB1, stronger effect = lower value",0.927
same,normalized growth,"locus YFR028C, strain CDC14, stronger effect = lower value",0.994
same,normalized growth,"locus YGR040W, strain KSS1, stronger effect = lower value",0.992
same,normalized growth,"locus YGR052W, strain FMP48, stronger effect = lower value",0.985
same,normalized growth,"locus YGR092W, strain DBF2, stronger effect = lower value",1
same,normalized growth,"locus YHR030C, strain SLT2, stronger effect = lower value",0.911
same,normalized growth,"locus YHR079C, strain IRE1, stronger effect = lower value",0.938
same,normalized growth,"locus YHR082C, strain KSP1, stronger effect = lower value",1.1
same,normalized growth,"locus YHR205W, strain SCH9, stronger effect = lower value",0.99
same,normalized growth,"locus YIL147C, strain SLN1, stronger effect = lower value",0.986
same,normalized growth,"locus YJL095W, strain BCK1, stronger effect = lower value",0.925
same,normalized growth,"locus YJL128C, strain PBS2, stronger effect = lower value",0.94
same,normalized growth,"locus YJL157C, strain FAR1, stronger effect = lower value",0.96
same,normalized growth,"locus YJR016C, strain ILV3, stronger effect = lower value",0.995
same,normalized growth,"locus YJR066W, strain TOR1 (second series), stronger effect = lower value",1.03
same,normalized growth,"locus YJR066W, strain TOR1, stronger effect = lower value",1.04
same,normalized growth,"locus YKL048C, strain ELM1, stronger effect = lower value",0.992
same,normalized growth,"locus YKL067W, strain YNK1, stronger effect = lower value",0.947
same,normalized growth,"locus YKL101W, strain HSL1, stronger effect = lower value",0.941
same,normalized growth,"locus YKL193C, strain SDS22, stronger effect = lower value",0.992
same,normalized growth,"locus YKL203C, strain TOR2, stronger effect = lower value",1.01
same,normalized growth,"locus YLR113W, strain HOG1, stronger effect = lower value",0.756 (active)
same,normalized growth,"locus YLR133W, strain CKI1, stronger effect = lower value",0.977
same,normalized growth,"locus YLR403W, strain SFP1, stronger effect = lower value",0.972
same,normalized growth,"locus YML070W, strain DAK1, stronger effect = lower value",0.941
same,normalized growth,"locus YMR001C, strain CDC5, stronger effect = lower value",0.989
same,normalized growth,"locus YMR205C, strain PFK2 (second series), stronger effect = lower value",0.978
same,normalized growth,"locus YMR277W, strain FCP1, stronger effect = lower value",0.989
same,normalized growth,"locus YNL006W, strain LST8, stronger effect = lower value",0.976
same,normalized growth,"locus YNL020C, strain ARK1, stronger effect = lower value",0.964
same,normalized growth,"locus YNL161W, strain CBK1, stronger effect = lower value",0.991
same,normalized growth,"locus YNL183C, strain NPR1, stronger effect = lower value",1.01
same,normalized growth,"locus YNL207W, strain RIO2, stronger effect = lower value",0.991
same,normalized growth,"locus YNL222W, strain SSU72, stronger effect = lower value",0.992
same,normalized growth,"locus YNL307C, strain MCK1 (second series), stronger effect = lower value",0.961
same,normalized growth,"locus YOL078W, strain AVO1, stronger effect = lower value",0.997
same,normalized growth,"locus YOL136C, strain PFK27, stronger effect = lower value",0.945
same,normalized growth,"locus YOR061W, strain CKA2, stronger effect = lower value",0.924
same,normalized growth,"locus YOR119C, strain RIO1, stronger effect = lower value",1.03
same,normalized growth,"locus YOR231W, strain MKK1, stronger effect = lower value",0.916
same,normalized growth,"locus YOR329C, strain SCD5, stronger effect = lower value",0.991
same,normalized growth,"locus YPL031C, strain PHO85, stronger effect = lower value",0.976
same,normalized growth,"locus YPL153C, strain RAD53, stronger effect = lower value",0.993
same,normalized growth,"locus YPL204W, strain HRR25, stronger effect = lower value",0.972
same,normalized growth,"locus YPL209C, strain IPL1, stronger effect = lower value",0.987
same,normalized growth,"locus YPL256C, strain CLN2, stronger effect = lower value",0.868
same,normalized growth,"locus YPR025C, strain CCL1, stronger effect = lower value",0.992
same,normalized growth,"locus YPR106W, strain ISR1, stronger effect = lower value",0.983
same,normalized growth,"locus YPR111W, strain DBF20, stronger effect = lower value",0.961
same,normalized growth,"strain NNK1, stronger effect = lower value",0.982
same,normalized growth,"strain TSCII, stronger effect = lower value",0.983
